# From PubChem BioAssay (EPA / NIEHS)
# Inconclusive results are not listed. Activity calls are given as the source filed them. How the source made its calls, unless noted: active means hit-call score of the fitted dose curve at least 0.9, where 1 is the maximum; inconclusive means response in the unintended direction; inactive means score below 0.9.
# What was measured:
# [1] = ACEA_ER_AUC_viability: ACEA Biosciences xCELLigence Real-Time Cell Analysis on Estrogen Receptor Agonism for Viability (AID 2283782);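 further: continuous compound exposure with impedance area under curve over 80 h; hit means loss of impedance signal meaning reduced cell growth or viability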
# Outline: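 T47D cells preconditioned in phenol red-free RPMI with charcoal-stripped FBS, then dosed with 8-point 1:4 series from 100 uM (up to 0.5% DMSO). Impedance monitored up to ~80 h; area-under-curve loss versus DMSO taken as viability.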
# [2] = CCTE_Harrill_HTTr_Viability_MCF7: CCTE's 6-hour Cell Viability Assessment for the High-Throughput Transcriptomics (HTTr) Platform, in MCF-7 cells cultured in DMEM + 10% fetal bovine serum, Harrill Lab (AID 2284010; active means hit-call score of the fitted dose curve at least 0.9, where 1 is the maximum; inactive means score below 0.9)
# Outline: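 Viability measured through PI dye exclusion by high-content imaging at 6 h post-dosing.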
# [3] = CCTE_Harrill_HTTr_Apoptosis_MCF7: CCTE's 6-hour Apoptosis Assessment for the High-Throughput Transcriptomics (HTTr) Platform, in MCF-7 cells cultured in DMEM + 10% fetal bovine serum, Harrill Lab (AID 2284011; active means hit-call score of the fitted dose curve at least 0.9, where 1 is the maximum; inactive means score below 0.9)
# Outline: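 Read-out: CellEvent Caspase 3/7 Green signal by high content imaging, gain-of-signal indicating apoptosis. MCF-7 cells, DMEM + 10% FBS, eight-point dilution series, 6 h exposure. Curves fitted bidirectionally relative to DMSO negative control.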
# [4] = CCTE_Harrill_HTTr_CellCount_MCF7: CCTE's Cell Proliferation Assessment for the High-Throughput Transcriptomics (HTTr) Platform, Harrill Lab (AID 2284012);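 further: count of Hoechst-stained nuclei per well by high-content imaging in MCF-7 cells; cells exposed to compound for six hours; intended direction is loss of nuclei count meaning fewer cells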
# Outline: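 Nuclei counting (Hoechst, high content imaging) in MCF-7 after a 6 h treatment at eight concentrations. Activity fitted bidirectionally, DMSO as negative control.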
# [5] = TOX21_p53_BLA_p2_viability: Viability Assessment in the Tox21 HCT-116 p53 Agonism Beta-lactamase Assay, Phase 2 (AID 2283591);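 further: compound exposure lasted 16 h at 37 °C; actives lower the ATP signal meaning cytotoxicity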
# Outline: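 HCT116 p53-bla cells, 4000/well, dosed after 5 h plating (217-fold dilution of DMSO stocks) and incubated 16 h at 37C. Viability taken as cellular ATP by CellTiter-Glo luminescence after 30 min RT; signal loss marks cytotoxicity.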
# [6] = TOX21_p53_BLA_p3_viability: Viability Assessment in the Tox21 HCT-116 p53 Agonism Beta-lactamase Assay, Phase 3 (AID 2283593);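 further: cells exposed to compound for 16 h before reading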
# Outline: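 HCT116 cells, 4000/well, dosed 5 h after plating by pin transfer (217-fold dilution from DMSO stock) and incubated 16 h at 37C, 5% CO2. Viability read as ATP luminescence with CellTiter-Glo after 30 min at room temperature.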
# [7] = target: Cellular tumor antigen p53 (Homo sapiens) (UniProt P04637); assay: TOX21_p53_BLA_p3_ratio: Tox21 HCT-116 p53 Agonism Beta-lactamase Assay, Ratio, Phase 3 (AID 2283596)
# Sequence of Cellular tumor antigen p53 (Homo sapiens) (P04637 whole entry, looked up): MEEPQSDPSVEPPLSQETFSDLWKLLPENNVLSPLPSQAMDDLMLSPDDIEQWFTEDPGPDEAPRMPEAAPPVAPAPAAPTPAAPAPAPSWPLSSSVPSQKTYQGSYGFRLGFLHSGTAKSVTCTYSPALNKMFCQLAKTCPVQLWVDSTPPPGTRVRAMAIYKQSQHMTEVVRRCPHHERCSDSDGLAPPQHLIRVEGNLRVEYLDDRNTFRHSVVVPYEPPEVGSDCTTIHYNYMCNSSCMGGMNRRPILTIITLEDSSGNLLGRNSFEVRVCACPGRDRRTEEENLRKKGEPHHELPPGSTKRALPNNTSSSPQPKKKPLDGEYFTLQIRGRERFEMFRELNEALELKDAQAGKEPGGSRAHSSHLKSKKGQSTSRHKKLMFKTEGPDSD
# Outline: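 HCT116 p53-bla cells (4000/well) given compound in DMSO (217-fold dilution) after 5 h, incubated 16 h at 37C. CCF4-AM substrate 2 h at room temperature; 460/530 nm emission ratio, gain fitted against DMSO.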
# [8] = TOX21_p53_BLA_p5_viability: Viability Assessment in the Tox21 HCT-116 p53 Agonism Beta-lactamase Assay, Phase 5 (AID 2283600)
# Outline: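 Compounds, pinned from DMSO at 217-fold dilution, were left on the cells for 16 h. The viability endpoint was ATP content measured by CellTiter-Glo luminescence, where falling signal reflects cytotoxicity.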
# [9] = target: Cellular tumor antigen p53 (Homo sapiens) (UniProt P04637); assay: TOX21_p53_BLA_p4_ratio: Tox21 HCT-116 p53 Agonism Beta-lactamase Assay, Ratio, Phase 4 (AID 2283601)
# Outline: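 HCT-116 p53 beta-lactamase reporter cells (4000/well) preincubated 5 h, then compound (217-fold dilution of DMSO stock) for 16 h at 37C. CCF4-AM substrate added 2 h at room temperature; 460/530 nm emission ratio fitted upward versus DMSO.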
# [10] = TOX21_p53_BLA_p4_viability: Viability Assessment in the Tox21 HCT-116 p53 Agonism Beta-lactamase Assay, Phase 4 (AID 2283597);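 further: hits lower the luminescence signal meaning cytotoxicity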
# Outline: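 We seeded HCT116 p53 reporter cells at 4000/well and waited 5 h. We then added compounds in DMSO at a 217-fold dilution and incubated for 16 h. Viability was read as CellTiter-Glo luminescence after 30 min at RT.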
# [11] = target: Cellular tumor antigen p53 (Homo sapiens) (UniProt P04637); assay: TOX21_p53_BLA_p5_ratio: Tox21 HCT-116 p53 Agonism Beta-lactamase Assay, Ratio, Phase 5 (AID 2283599)
# Outline: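 HCT-116 p53-bla cells (4000/well) plated 5 h, dosed with compound (217-fold DMSO dilution) for 16 h at 37 C; CCF4-AM substrate 2 h at room temperature. Activity is the 460/530 nm emission ratio (405 nm excitation), fitted in gain-of-signal direction versus DMSO.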
compound,measurement,setting,value
O=C(O)c1ccccc1C(=O)Nc1cccc2ccccc12,AC50,[1],85.4 µM (active)
same,AC50,[2],53.8 µM (active)
same,outcome,[3],inactive
same,outcome,[4],inactive
O=C(NC(=O)c1ccccc1Cl)Nc1ccc(OC(F)(F)F)cc1,outcome,[5],inactive
same,outcome,[6],inactive
same,outcome,[7],inactive
same,outcome,[8],inactive
same,outcome,[9],inactive
CC(=O)CCC(C)=O,outcome,[5],inactive
same,outcome,[6],inactive
same,outcome,[10],inactive
same,outcome,[11],inactive
c1ccoc1,outcome,[5],inactive
same,outcome,[6],inactive
same,outcome,[7],inactive
same,outcome,[10],inactive
same,outcome,[11],inactive
same,outcome,[8],inactive
